Each structure is given as a SMILES string. Inconclusive results are not listed. Where a call stands in place of a potency, no number is given. Active and inactive are the calls of the source. The call rests on the fitted dose curve; in most records, active means well fitted activation curve with a large enough effect; inconclusive means small, poorly fitted or top-dose-only effect; inactive means flat fitted curve, though single readings scatter. Bridge positions count the residues as written; N and C are the ends. Square brackets hold non-standard residues; d marks the D form. Side chains are listed from the residue outwards. Peptide text beside a SMILES is read from it. * marks the point of attachment. Phg(4-OMe) = COc1ccc([C@H](N)C(=O)O)cc1; d(aIle) = CC[C@H](C)[C@@H](N)C(=O)O; d(aThr) = C[C@@H](O)[C@@H](N)C(=O)O; NMeF = CN[C@@H](Cc1ccccc1)C(=O)O; Isobutyryl = CC(C)C(=O)*
Potency means the concentration at half of the fitted maximal effect.

The experiment in a line: qHTS for H2AX Agonists against the NCATS CANVASS Library (AID 1347378). Conditions: CHO-K1 H2AX phosphorylation, HTRF TR-FRET, 3 h; series mostly up to 76.9 µM. Put shortly:
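CHO-K1 cells (1000/well, overnight at 37C) exposed to compounds at several concentrations for 3 hr at 37C, 0.76% DMSO final. Lysates read by TR-FRET (phospho-H2AX S139 Eu-cryptate antibody / H2AX-d2 antibody) after 24 hr at room temperature; 665/615 nm ratio.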
(qHTS replaces the single test concentration by a dilution series.)
Consider `CC(C)=CCC[C@]12c3cc4c(cc3CC[C@@]1(C)[C@H](C)CC[C@@H]2O)[nH]c1ccccc14`, for which the Potency entry was “inactive”.

Regarding `C/C=C/C1C=CC2CC(C)CC(C)C2C1C(=O)CC(=O)NC(CO)C/C=C/CCCCC` (stereo not given), the Potency entry was “inactive”. Same read-out and setting: then `C=C1CC[C@@H](Br)C(C)(C)[C@]12CC=C(C)C(=O)C2`, with “inactive”; and `COc1cc(/C=C/C(=O)OC[C@@H](Cc2ccc(O)c(OC)c2)[C@@H](COC(=O)/C=C/c2ccc(O)c(OC)c2)Cc2ccc(O)c(OC)c2)ccc1O`, with “inactive”; and `C=C[C@@]1(C)CC[C@@H]([C@H](C)C(=O)/C=C/C(C)(C)O)O1`, with “inactive”. The same measure, in the same setting: with `O=C1CC2OCC=C3CN4C5CC3C2[C@@H]2N1c1ccccc1[C@]52C[C@@H]4C1=C[C@H]2C3CC4N(CC[C@@]45c4ccccc4N(C1=O)[C@@H]25)C/C3=C/CO` (stereo not given in full) the entry was “inactive”; with `C=C1CC[C@@H](O[C@H]2C[C@@](O)([C@H](C)NC(=O)c3[nH]c(C)c(Cl)c3Cl)[C@H](O)[C@@H](C)O2)[C@@H]2C=C[C@H](C)C(/C(O)=C3/C(=O)[C@H](C(C)C)N([C@@H]4O[C@H](C)[C@H](OC(N)=O)[C@H](OC(C)=O)[C@@H]4OC)C3=O)[C@@H]12` (stereo not given in full), “inactive”; with `CC[C@H](C)[C@H]1NC(=O)[C@@H](NC(=O)C(C)C)[C@@H](C)OC(=O)[C@H](COC(=O)CNC(C)=O)NC(=O)[C@@H]([C@@H](C)O)NC(=O)[C@H](Cc2ccccc2)N(C)C(=O)[C@H](c2ccc(OC)cc2)NC1=O` (Isobutyryl-T[d(aIle)][Phg(4-OMe)][NMeF][d(aThr)]S([Gly-Ac]); ester 1-C), “inactive”. On the same count and under the same terms, then `C=C(C)CC[C@H](Cc1c(O)cc(O)c2c1O[C@H](c1ccc(O)cc1)CC2=O)C(=C)C`, with “inactive”; and `COc1c(O)cc2c(c1O)C(=O)c1c(coc1C)C2=O`, with “inactive”; and `C[C@]12CC[C@]3(C1)[C@H](CC2=O)C[C@@H](OC(=O)c1ccccc1)[C@H]1[C@](C)(C(=O)O)CCC[C@@]13C`, with “inactive”. In the case of `Cc1occ2c1C(=O)c1c(cc(O)c(O)c1O)C2=O`, the Potency was 24.4 µM (active). On the same count and under the same terms, with `COc1ccc2[nH]c3c(c2c1)CCN1C[C@H]2C[C@@H](OC(=O)c4cc(OC)c(OC)c(OC)c4)[C@H](OC)[C@@H](OC)[C@H]2C[C@H]31` the entry was “inactive”; with `C=C[C@](Cl)(CBr)CCC=C(C)C`, “inactive”; with `CC(=O)O[C@H]1c2ccccc2-c2c3c(cc4c2[C@@H]1N(C(C)=O)CC4)OCO3`, “inactive”. On the same count and under the same terms, with `C=CC(CCCCC)C1C(=O)NC(=O)C1C(=O)C1C2C(C)CC(C(=O)O)CC2CC1(O)C(=O)/C=C/C` (stereo not given) the entry was “inactive”. In the case of `O[C@H]1c2ccccc2-c2c3c(cc4c2[C@@H]1NCC4)OCO3`, the Potency result is “inactive”.

Regarding `C[C@]12CCC[C@](C)(C(=O)O)[C@@H]1CC[C@@]1(C)c3cocc3CC[C@H]21`, the Potency entry is “inactive”. On to `COc1cc(C2OCC3C(c4ccc(O)c(OC)c4)OCC23)ccc1O` (stereo not given), for which the activation was -3.74% [at 15.3 µM] (inactive). In the case of `COc1cc(O)c(C(=O)[C@@H]2[C@H](CC=C(C)C)C(C)=CC[C@H]2c2ccccc2)c(O)c1`, the Potency result was “inactive”.

On to `CCC(=O)N[C@@H](C[C@H](C)C(Cl)(Cl)Cl)C(=O)N1C(=O)C=C(OC)[C@@H]1CC(C)C`, for which the Potency entry is “inactive”. Same read-out and setting: then `O=c1cc(-c2ccc(O)c(O)c2)oc2cc(O[C@@H]3O[C@H](CO)[C@@H](O)[C@H](O)[C@H]3O)cc(O)c12`, with “inactive”; and `C/C1=C/[C@@H](C)[C@H](O)[C@@H](O)/C=C/CC/C=C/C(=O)O[C@@H]1[C@H](C)C(=O)CCCC1CC(=O)NC(=O)C1`, with “inactive”; and `CN1CC[C@]2(c3cccc4c3N[C@H]3N(C)CC[C@@]43[C@]34CCN(C)[C@H]3Nc3ccccc34)c3ccccc3N[C@H]12`, with “inactive”. The same measure, in the same setting: with `CC[C@H]1[C@H](C)[C@H](c2cc(OC)c(OC)cc2OC)[C@@H](C)[C@H](c2cc(OC)c(OC)cc2OC)[C@@]12C=C(OC)C(=O)C=C2OC` the entry was “inactive”; with `CC(=O)Oc1cc2c(c(OC(C)=O)c1C1CCc3cc(Cl)c(Cl)n31)C(=O)n1c-2cc(Cl)c1Cl` (stereo not given), “inactive”; with `COc1cc2c(cc1OC)[C@@H](c1ccc3c(c1)OCO3)C(C)C(C)C2=O` (stereo not given in full), “inactive”.

With `C/C=C(/C)c1c(Cl)c(O)c(C)c2c1Oc1c(Cl)c(O)c(Cl)c(C)c1C(=O)O2`, the Potency result was “inactive”. Still for that read-out and setting: then `CC(C)C[C@@H]1c2c(O)c(C=O)c(O)c(C=O)c2O[C@]2(C)C=C[C@@H](C(C)C)C[C@H]12`, with “inactive”.

As for `C/C=C(/C)c1cc(O)c(C)c2c1Oc1cc(O)cc(C)c1C(=O)O2`, the Potency entry was “inactive”.

Values taken from PubChem BioAssay (NCATS).
